Compound activity deposited in PubChem BioAssay by several laboratories.
Hits are enriched below; roughly 4.7% of the tested compounds scored in any of these assays.
HSP90 inh: blocks HSP90-mediated luciferase refolding in reticulocyte lysate. inhibition, % at 5.6 µM. hit rate 0.91% among 290,000. AID 1789. Rabbit reticulocyte lysate, luciferase refolding luminescence, 3 h;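 active means inhibition above the screen-wide mean plus 3 SD, computed separately per campaign, cut at about 16% in these data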;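 further: inhibitors lower the luminescence because luciferase stays unfolded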
TWEAK-Fn14 inh: blocks TWEAK-Fn14 interaction in a reporter cell assay; TWEAK-stimulated Fn14 reporter cells, luciferase luminescence, 8 h; inhibition, % at 10 µM; hit rate 2% among 360,000; in the data active means inhibition above about 50%
HSF-1 act: increases HSF-1 driven luciferase reporter signal | hit rate 1.7% among 300,000 | NIH3T3-HGL HSF-1 luciferase reporter, MG132, 8 h; 100% = twice DMSO control signal | activation, % at 9 µM;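 active means mean replicate activation of at least 50% with a set share of replicates each reaching 50%; inconclusive means only one of those two conditions met; inactive means mean below 50% and too few replicates reaching it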
TROY NFkB inh: inhibitors of TROY-dependent NF-kB signaling; Q293 LMP1-TROYcd NF-kB luciferase reporter, 4 h; AID 1347056; hit rate 0.98% among 360,000; inhibition, % at 10 µM;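 active means compounds whose plate-normalised and pattern-corrected inhibition of the luciferase reporter signal at the single screening dose is 50% or more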
LMP1 NFkB inh: reduces LMP1-driven NF-kappaB luciferase signal; LMP1-induced NF-kappaB luciferase reporter cells, luminescence; inhibition, % at 12.5 µM; hit rate 0.69% among 350,000; AID 504558; in the data active means inhibition above about 41%; inconclusive means no clear call, values can overlap the other calls
HSF1 inhib: HSF1 inhibition; hit rate 0.77% among 300,000; activity change, negative = inhibition, % at 7.5 µM (by protocol); AID 2098; NIH3T3-HGL HSE-luciferase, MG132-induced, luminescence 8 h; active compounds read low;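 active means more than half of replicate wells show activity change below -50%, luminescence cut by over half; inconclusive means some wells, but at most half, below -50%; inactive means no replicate well below -50%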;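 further: luciferase reports HSF-1 transcriptional activity via heat shock element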
Large screens that a line does not name were inactive.

Cc1sc2ncnc(N/N=C/c3ccccc3O)c2c1C	LMP1 NFkB inh 43
O[C@@H]1[C@@H](O)C=C2CCN3Cc4cc5c(cc4[C@H]1C23)OCO5 (stereo not given in full)	TWEAK-Fn14 inh 75.0, TROY NFkB inh 67.8 (no result: HSP90 inh, HSF-1 act, HSF1 inhib)
CC[C@]12C(=O)N(C)C[C@H]([C@@H]3C(=O)N(C)C(=O)[C@@H]31)N2C(=O)c1ccc(C)cc1	none (no result: HSP90 inh, HSF-1 act, HSF1 inhib)
COc1ccc(/C=C/c2noc(-c3ccccc3O)n2)cc1	TWEAK-Fn14 inh 56
Cc1ccccc1-c1cc(=O)c2c(O)cccc2o1	HSF-1 act 57.1 (no result: HSP90 inh)
Cc1nc2c(OCc3ccc(F)cc3)cccn2c1N(C)C(=O)CCC1CCCC1	none (no result: HSP90 inh, HSF-1 act, LMP1 NFkB inh, HSF1 inhib)
COc1ccc(-c2cc(C(=O)NCc3ccc(F)cc3)[nH]n2)c(C)c1	none (no result: HSP90 inh, HSF-1 act, LMP1 NFkB inh, HSF1 inhib)
O=C(COC(=O)c1ccccc1-n1cnnn1)c1ccc(F)cc1	TWEAK-Fn14 inh 53, TROY NFkB inh 64, HSF1 inhib -53 (no result: HSP90 inh)
CC(=O)c1ccc(Nc2c3c(nc4ccccc24)CCCC3)cc1	HSF-1 act 66
O=c1[nH]c(-c2ccccc2)cnc1-c1ccccc1	TWEAK-Fn14 inh 73.2 (no result: HSP90 inh, LMP1 NFkB inh)
COc1ccc(NC(=O)N(CCN2CCCC2)Cc2cc3cc(OC)c(OC)cc3[nH]c2=O)cc1	LMP1 NFkB inh 44
Cc1cc(N/N=C/c2cccc(Br)c2)nc2ccccc12	none
CCOC(=O)c1c(C)[nH]c(C)c1S(=O)(=O)N1CCN(c2cccc(C)c2)C(C)C1 (stereo not given)	HSF-1 act 86.6
O=C(NC1CCCCC1)C(c1ccc(F)cc1)N(Cc1ccco1)C(=O)c1ccccn1 (stereo not given)	none (no result: HSF-1 act, HSF1 inhib)
CC12CCC(=O)C=C1CCC1C2C(=O)CC2(C)C1CC[C@]2(O)C(=O)CO (stereo not given in full)	TWEAK-Fn14 inh 78
CNC(=O)C1Cc2c(-c3ccc4c(c3)OCO4)ccnc2O1 (stereo not given)	none (no result: HSP90 inh, HSF-1 act, LMP1 NFkB inh, HSF1 inhib)
CN(C)C(CNC(=O)CSc1nnc(-c2ccco2)o1)c1ccccc1 (stereo not given)	TWEAK-Fn14 inh 98
O=C(CN1C(=O)C2CC=CCC2C1=O)Nc1nc(-c2ccc(F)c(F)c2)cs1 (stereo not given)	none (no result: HSP90 inh, HSF-1 act, HSF1 inhib)
COc1cc(C2NC(=S)NC(C)=C2C(=O)Nc2ccc(C)cc2)ccc1O (stereo not given)	HSF-1 act 84
COc1ccc2c(c1OC)CN1CCc3cc4c(cc3[C@@H]1[C@@H]2O)OCO4	none
CCN(CC)C(=O)C1=C(C)N(CCCOC)C(=O)C(CC(=O)NCCCN(C)C)C1 (stereo not given)	none (no result: HSP90 inh, HSF-1 act, HSF1 inhib)
Nc1ncnc2c1ncn2[C@@H]1O[C@H](CNCc2ccc(-n3cccn3)cc2)[C@@H](O)[C@H]1O	none (no result: HSP90 inh, HSF-1 act, HSF1 inhib)
CCOC(=O)C1=C(CC)Nc2ccccc2N=C1NC(=O)Nc1ccc(Cl)c(Cl)c1	TWEAK-Fn14 inh 72.9, TROY NFkB inh 53.3
CC(=O)NNc1nc2ccccc2s1	TWEAK-Fn14 inh 89, TROY NFkB inh 83
CCc1nc2ccc(C(=O)Nc3ccc(OC)c(OC)c3)cn2c1N(C)Cc1cccs1	none (no result: HSP90 inh, HSF-1 act, LMP1 NFkB inh, HSF1 inhib)
COc1cccc2c1C1COC3C4CC(C(=O)O)C(C(C2)N13)N4C (stereo not given)	TWEAK-Fn14 inh 61 (no result: HSP90 inh, HSF-1 act, HSF1 inhib)
CN(c1ccccc1)c1ccc(/C=C(/CCC(=O)O)c2nc3ccccc3s2)cc1[N+](=O)[O-]	TROY NFkB inh 57 (no result: HSP90 inh, HSF-1 act, HSF1 inhib)
Cn1ccnc1Sc1cc(NCCCO)c([N+](=O)[O-])c2nonc12	HSF1 inhib -95
CN1OC[C@@H]2CN(S(=O)(=O)c3cccc(C(F)(F)F)c3)[C@H](c3ccc(-c4cccnc4)cc3)C[C@@H]21	none (no result: HSP90 inh, HSF-1 act, HSF1 inhib)
CCCCSc1nc(SCC(=O)NCc2ccco2)c2c3c(sc2n1)COC(C)(CC)C3 (stereo not given)	none
CCc1ccc(C(=O)COC(=O)CNC(=O)c2cccs2)cc1	HSF1 inhib -86
COc1cccc(N2CCN(C(=O)CCCCCNc3nc(=S)[nH]c4ccccc34)CC2)c1	TWEAK-Fn14 inh 53.5, TROY NFkB inh 70.0
O=C(c1ccc(COc2ccc3c(c2)CCC3)o1)N1CCN(c2ccccc2)CC1	HSF-1 act 62
CCCCCCCCC[n+]1cccc2c3ccccc3ccc21	LMP1 NFkB inh 48
O=C(NC(=S)Nc1ccc(CN2CCOCC2)cc1)c1ccc(-c2ccc(Cl)cc2)o1	none (no result: TWEAK-Fn14 inh, TROY NFkB inh, LMP1 NFkB inh)
C/C=C/c1cccc(-c2nc(C(=O)NC3CCC3)cc3c2[C@H](CCO)N(S(=O)C(C)(C)C)C3)c1 (stereo not given in full)	none (no result: HSP90 inh, HSF-1 act, LMP1 NFkB inh, HSF1 inhib)
Cc1cc(C)n2nc(C(=O)OCC(=O)NC3CCS(=O)(=O)C3)nc2n1 (stereo not given)	none (no result: HSP90 inh, HSF-1 act, HSF1 inhib)
Cc1cnc(NC(=O)CSc2nnc(COc3ccccc3)o2)s1	none
